Each structure is given as a SMILES string. Values without a mark were called inactive. Records with an inconclusive call do not appear. Calls of active or inactive are those of the source. The call rests on the fitted dose curve; in most records, active means well fitted curve in the direction sought with a large enough effect; inconclusive means small, poorly fitted or top-dose-only effect, or another doubt; inactive means no such curve, though single readings can be large; an effect the other way counts as inactive or inconclusive.

From PubChem BioAssay (NCATS) come the findings set out here.

Test [1] addresses Glutathione peroxidase 1 (Homo sapiens) (UniProt P07203). The test is described as follows: Primary qHTS Assay for Inhibitors of Recombinant Selenoprotein Glutathione Peroxidase 1 (GPX1) (AID 1845191). Further: nearly all actives have a fitted effect of over 65% in size. On activity, negative = inhibition: on the % scale 0 is the no-effect control and ±100 the full control effect. In outline:
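Recombinant GPX1 (10 nM final) was preincubated with compound for 30 min at room temperature, then reacted with 1 mM GSH, 0.5 mM CHP, 0.5 mM NADPH and 100 nM glutathione reductase; NADPH fluorescence (340/450 nm) was read at 0 and 15 min.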
A general note: qHTS replaces the single test concentration by a dilution series.

Test [2] has as its target Phospholipid hydroperoxide glutathione peroxidase GPX4 (Homo sapiens) (UniProt P36969). The test is described as follows: Primary qHTS Assay for Inhibitors of Recombinant Selenoprotein Glutathione Peroxidase 4 (GPX4) (AID 1845192). Further: nearly all actives have a fitted effect of over 65% in size. On activity change, negative = inhibition: series mostly up to about 50 µM; on the % scale 0 is the no-effect control and ±100 the full control effect. The essentials:
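GR-coupled readout: 100 nM GR, 1 mM GSH, 0.5 mM NADPH; NADPH fluorescence (ex 340/em 450 nm) read at t=0 and after 15 min RT. GPX4 200 nM, preincubated 30 min with compound; substrate 0.5 mM CHP.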

Test [3] has as its target Luciferin 4-monooxygenase (Photinus pyralis) (UniProt P08659). The test can be described thus: Primary firefly luciferase (FLuc) qHTS assay for identification of artifact compounds. (AID 1845220). Further: nearly all actives have a fitted effect of over 60% in size.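 On activity change, negative = inhibition: series mostly up to about 54 µM; plate controls were DMSO vehicle for no effect and no enzyme for full effect.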 The essentials:
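qHTS, 15 min compound preincubation with substrate (10 uM luciferin, 10 uM ATP) at RT, then 10 nM FLuc; 5 min; luminescence; % inhibition vs no-enzyme/DMSO controls, 4-parameter Hill fit.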

Test [4] in a line: Primary fluorescence-based thiol-reactive (MSTI) qHTS assay for identification of artifact compounds. (AID 1845221). Further: nearly all actives have a fitted effect of over 65% in size. Further: potency means the concentration at half of the fitted maximal effect.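 On activity change, negative = thiol reactive: series mostly up to about 54 µM; thiol-reactive compounds lower the probe fluorescence signal.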 The essentials:
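MSTI probe at 4 uM final in 2% DMSO/PBS pH 7.4; compounds, 1 h at room temperature in dark. Fluorescence Ex/Em 525/598 nm, normalised to Acetyl-MSTI and MSTI, fitted to 4-parameter Hill.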

Test [5] has as its system Nanoluciferase (engineered Oplophorus gracilirostris luciferase). The test can be described thus: Primary Nanoluciferase (NLuc) qHTS assay for identification of artifact compounds. (AID 1845222).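 Further: series mostly up to about 54 µM; 0% = DMSO and -100% = no enzyme.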 In outline:
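Luminescence read-out of secreted NLuc in S16 cell conditioned medium (1:55); compounds tested with 15 min RT preincubation, then Nano-Glo substrate 1:100, 5 min. % inhibition vs no-enzyme and DMSO controls, 4-parameter Hill fit.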

Test [6] can be described thus: Primary redox qHTS assay for identification of artifact compounds. (AID 1845223).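 Further: 0% = DMSO and 100% = reference compound.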 The essentials: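 Amplex Red (25 uM) and HRP (250 mU/mL) in HBSS, with compounds for 15 min, then 250 uM DTT for 30 min, room temperature, dark. Fluorescence 525/598 nm read; normalized to DMSO and 10 uM DA3003; Hill fit.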

Phospholipid hydroperoxide glutathione peroxidase GPX4 (Homo sapiens), sequence (P36969 whole entry, looked up): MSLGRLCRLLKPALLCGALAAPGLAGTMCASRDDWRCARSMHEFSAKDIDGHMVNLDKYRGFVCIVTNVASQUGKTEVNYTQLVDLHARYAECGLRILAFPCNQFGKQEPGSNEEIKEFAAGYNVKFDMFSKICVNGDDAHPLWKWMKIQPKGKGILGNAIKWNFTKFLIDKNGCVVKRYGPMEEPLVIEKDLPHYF
Glutathione peroxidase 1 (Homo sapiens), sequence (P07203 whole entry, looked up): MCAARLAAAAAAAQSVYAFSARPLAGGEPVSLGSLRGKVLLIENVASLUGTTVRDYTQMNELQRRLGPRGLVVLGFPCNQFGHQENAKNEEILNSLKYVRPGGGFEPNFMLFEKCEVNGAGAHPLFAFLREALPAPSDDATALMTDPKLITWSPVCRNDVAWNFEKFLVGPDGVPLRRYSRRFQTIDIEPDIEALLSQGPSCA

Consider `CC1=CCC2C(C)(C)CCC[C@]2(C)[C@@]12CC[C@](C)(CC(=O)O)O2` (some centres undefined), for which the Potency entry in test [1], in test [2], in test [3], in test [4], in test [5] and in test [6] was “inactive” in each case.

Take `C=C(C)C1CC[C@]2(C(=O)O)CC[C@]3(C(=O)O)[C@H](CCC4[C@@]5(C)CC[C@H](O)C(C)(C)C5CC[C@]43C)C12` (some centres undefined): the Potency entry in test [1], in test [2], in test [3], in test [4], in test [5] and in test [6] was “inactive” in each case.

For the compound `CC1(C)CCC[C@@]2(C)C1[C@H](OC(=O)/C=C/C=C/C(=O)O)C=C1COC(=O)[C@@]12O` (some centres undefined), the Potency entry in test [1], in test [2], in test [3], in test [4], in test [5] and in test [6] was “inactive” throughout.

As to `CC12CCC(=O)C=C1C(O)CC1C2C(O)CC2(C)C1CC[C@]2(O)C(=O)CO` (some centres undefined), the Potency entry in test [1] and in test [2] was “inactive” each time. Besides, the activity change, negative = inhibition in test [3] was 2.02% [at 11.6 µM]. Moreover, in test [4], the activity change, negative = thiol reactive was -1.91% [at 11.5 µM]. Also, the activity, negative = inhibition in test [5] is 4.05% [at 11.6 µM]. Also, the redox activity (% of DA3003) in test [6] is -2.06% [at 11.5 µM].

On to `CCN(CC)Cc1ccc(C(=O)N(CCc2ccccc2OC)[C@@H]2CCNC2)cc1`, for which the Potency result in test [1], in test [2], in test [3], in test [4], in test [5] and in test [6] was “inactive” in each case.

In the case of `CC(C)(C#N)c1ccc(N2C(=O)OCc3cnc4ccc(-c5cnc6ccccc6c5)cc4c32)cc1`, the Potency entry in test [1], in test [2], in test [3], in test [4], in test [5] and in test [6] was “inactive” in each case.

With `Cc1noc(=O)c2ccc(NC(=O)C(O)(CC(C)(C)c3cccc4c3OCC4)C(F)(F)F)cc12` (centres undefined), the Potency entry in test [1], in test [2], in test [3], in test [4], in test [5] and in test [6] was “inactive” in each case.

Take `COc1c(Nc2ncc(Cl)c(N[C@H]3[C@@H](C(N)=O)[C@@H]4C=C[C@H]3C4)n2)ccc2c1CC[C@@H](N1CCOCC1)CC2`: the Potency result in test [1], in test [2], in test [3], in test [4], in test [5] and in test [6] was “inactive” throughout.

In the case of `CNS(=O)(=O)CC1CCC(N(C)c2ncnc3[nH]ccc23)CC1` (centres undefined), the Potency result in test [1], in test [2], in test [3], in test [4], in test [5] and in test [6] was “inactive” each time.

For the compound `C[C@@H]1O[C@@H](O[C@@H]2[C@@H](O)[C@H](O[C@H]3CC[C@@]4(C)C(CC[C@]5(C)C4CC=C4[C@@H]6CC(C)(C)CC[C@]6(C(=O)O[C@@H]6O[C@H](CO)[C@@H](O)[C@H](O)[C@H]6O)CC[C@]45C)C3(C)C)O[C@H](C(=O)O)[C@H]2O)[C@H](O)[C@H](O)[C@H]1O` (some centres undefined), the Potency result in test [1] and in test [2] was “inactive” in each case. The activity change, negative = inhibition in test [3] is 0.705% [at 11.6 µM]. For the same compound, the activity change, negative = thiol reactive in test [4] was 312% [at 11.5 µM]. In addition, in test [5], the activity, negative = inhibition was 2.86% [at 11.6 µM]. Besides, in test [6], the redox activity (% of DA3003) was 12.9% [at 11.5 µM].

Turning to `COC1/C=C/C(C)(O)C(SCC(N)C(=O)O)CC(=O)OC(C)C(C)CC/C=C/1C` (centres undefined), the Potency result in test [1], in test [2], in test [3], in test [4], in test [5] and in test [6] was “inactive” throughout.

As to `C[C@@H]1O[C@@H](O[C@H]2[C@H](OC(=O)[C@]34CCC(C)(C)C[C@H]3C3=CCC5[C@@]6(C)C[C@H](O)[C@H](O[C@@H]7O[C@H](CO)[C@@H](O)[C@H](O)[C@H]7O)[C@@](C)(CO)C6[C@H](O)C[C@@]5(C)[C@]3(C)CC4)OC[C@H](O)[C@@H]2O)[C@H](O)[C@H](O)[C@H]1O[C@@H]1OC[C@@H](O)[C@H](O[C@@H]2OC[C@](O)(CO)[C@H]2O)[C@H]1O` (some centres undefined), the figures for the outcome in test [1] and in test [2] were “inactive [at 9.52 µM]” and “inactive [at 9.73 µM]”, respectively. For the same compound, the activity change, negative = inhibition in test [3] was 1.22% [at 11.6 µM]. Further, the activity change, negative = thiol reactive in test [4] is 350% [at 11.5 µM]. Moreover, the activity, negative = inhibition in test [5] was 0% [at 11.6 µM]. Also, the redox activity (% of DA3003) in test [6] was 8.55% [at 11.5 µM].

Turning to `C=C(C)C(=O)O[C@H]1C[C@@](C)(O)C(=O)CC(O)/C(C)=C\[C@H]2OC(=O)C(=C)[C@H]12` (some centres undefined), the Potency entry in test [1], in test [2], in test [3], in test [5] and in test [6] was “inactive” in each case. For the same compound, the Potency in test [4] is 2.93 µM (active).

`Fc1ccc2nc(CCC#Cc3ccccn3)cn2c1`: the Potency entry in test [1], in test [2], in test [3], in test [4], in test [5] and in test [6] was “inactive” each time.

On to `C=C(C(=O)O)C1CC2=C(C)CCCC2(C)C[C@@H]1O` (some centres undefined), for which the Potency entry in test [1], in test [2], in test [3], in test [4], in test [5] and in test [6] was “inactive” throughout.

With `O=C(CC1C(=O)Nc2ccccc21)OC[C@H]1O[C@@H](OCCc2ccc(O)cc2)[C@H](O)[C@@H](O)[C@@H]1O` (some centres undefined), the Potency entry in test [1], in test [2], in test [3], in test [5] and in test [6] was “inactive” in each case. For the same compound, in test [4], the Potency is 9.22 µM (active).

As to `O=C1Nc2ccccc2C(O)(c2ccccc2)C1O` (centres undefined), the Potency entry in test [1], in test [2], in test [3], in test [4], in test [5] and in test [6] was “inactive” each time.

For the compound `CN[C@@H]1[C@H](O[C@H]2[C@H](O[C@@H]3[C@@H](O)[C@H](O)[C@@H](N=C(N)N)[C@H](O)[C@H]3N=C(N)N)O[C@@H](C)[C@]2(O)C=O)O[C@@H](CO)[C@H](O)[C@H]1O`, the Potency result in test [1], in test [2], in test [3], in test [4], in test [5] and in test [6] was “inactive” each time.

Consider `C[C@]12C=C[C@@]3(CCC4[C@](C)(CO)CCC[C@@]4(C)C3CC1)C2` (some centres undefined), for which the Potency result in test [1], in test [2], in test [3], in test [4], in test [5] and in test [6] was “inactive” each time.
